Assays:
Assay in all cases: PBM binding z-score (relative to random genomic background probes); higher = stronger binding; sequences stand for … in GC…GCGATTGACAGCGTAGAATGAAGG
[1] = test system: RARb homodimer (NR concentration 270 nM)
Summary of the method: (§1)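 On custom Agilent 4×180K arrays, double-stranded probes with 34-nt variable regions carried direct-repeat seeds, single-nucleotide variants, half-site ablations or random human genomic background. Ligand-free nuclear receptor dimers were applied for 1 h, and binding was read with antibodies against each partner (one per run). Binding z-scores come from regression-normalized fluorescence, with the random background probes as reference.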

[2] = test system: RARg:RXRa (NR concentration 270 nM, RXRa partner concentration 90 nM)
Summary of the method: as §1

[3] = test system: RARg homodimer (NR concentration 270 nM)
Summary of the method: as §1

[4] = test system: RXRa DBDmut IVT, anti-RXR (DBD mutation: RXRa K156A/R161A, NR concentration 90 nM)
Summary of the method: as §1

[5] = test system: RXRa homodimer (NR concentration 180 nM)
Summary of the method: as §1

[6] = test system: THRa:RXRa (NR concentration 90 nM, RXRa partner concentration 90 nM)
Summary of the method: as §1

[7] = test system: THRa homodimer (NR concentration 90 nM)
Summary of the method: as §1

[8] = test system: VDR homodimer (NR concentration 270 nM)
Summary of the method: as §1

Sequence | PBM binding z-score [1] | PBM binding z-score [2] | PBM binding z-score [3] | PBM binding z-score [4] | PBM binding z-score [5] | PBM binding z-score [6] | PBM binding z-score [7] | PBM binding z-score [8]
CCTGCTACGTCAATGGTCAGCTAAAGCAGCTCGC | 0.4 | -0.424 | -0.342 | 0.29 | -0.492 | -0.534 | -0.374 | -0.434
CCTGCTAGGTCAATGGTCATCTAAAGCAGCTCGC | 2.97 | 3.73 | 4.61 | 1.79 | 2.51 | 2.23 | 0.612 | 0.333
CTCGAAAGGTCGGTTGAGGTGAGTATCCGGATAA | 2.38 | 2.82 | 2.94 | 0.858 | 2.31 | 5.01 | 1.34 | 0.136
CAAACTAGGACACAGAGGTCAAAGTCCGTGCGTA | 4.68 | 5.54 | 5.17 | 2.31 | 6.42 | 4.36 | 2.5 | 5.25
GCTATTCGTTGAAAGGGCAACCGAATGATTCTCG | 1.85 | 1.23 | 1.21 | 0.319 | 0.916 | 0.348 | -0.335 | -0.329
TACCCTAGGTCATGCGGGCCAGTATAGTGTCGGC | 3.28 | 4.07 | 4.89 | 0.8 | 3.33 | 3.18 | 1.48 | 1.26
CGAACTAGGTCAGAACAGGACTGTGAAGGATGAT | 1.6 | 2.33 | 2.99 | 0.646 | 1.19 | 1.97 | -0.0804 | -0.341
CCTTACGGGCCACTGACAGGTTATAGCATTTGGA | 0.8 | 0.731 | 0.737 | -0.085 | 0.326 | 0.0187 | -0.159 | -0.034
CCTTACGGGTGAAGGTTATAGCACGGGTGGTACG | 0.868 | 0.873 | 0.868 | -1.61 | 1.23 | 0.509 | 0.0246 | -0.283
CAAACTAGGTCGAGGTCAAAGTCGGTTTGTGCCA | 4.43 | 5.24 | 4.79 | 2.93 | 5.63 | 4.31 | 3.49 | 5.19
TCAGACCGGTGAAGGTAACTCAGGTACGCAGTCG | 0.271 | 0.022 | -0.104 | 0.832 | 0.506 | 1.29 | -0.0547 | 0.152
CCAGACAGGTGAGAAAGTAACTCAGCCTCGATTA | 0.0469 | 0.0483 | 0.249 | 0.169 | 0.0557 | -0.0555 | -0.123 | -0.255
TCTTGTAGATAAAAGGTTAAGAAAGCCGAAGCCT | 1.42 | 1.43 | 0.971 | 1.2 | 2.28 | 1.14 | -0.62 | 0.00564
TTGCCTAGGTCATGCGGGCCAGTATAGTGTCGGC | 2.96 | 3.93 | 4.33 | 0.791 | 2.76 | 3.08 | 0.807 | 0.421
TCATATAGGTAAAAGTGAAAGTCGAACGATATGA | -0.485 | 0.288 | 0.384 | 0.791 | 0.523 | -0.171 | -0.456 | -0.103
AGAATGAGGATATACGTAGATCAGGGAAGAAAGT | -0.46 | 0.0404 | 0.424 | -0.474 | -0.0531 | 0.415 | -0.039 | -0.0995
CGTCCAAGGTCAATGCTAGGTCCGTGAAAGCATT | 3.83 | 5.71 | 5.7 | 3.67 | 4.55 | 3.82 | 2.12 | 2.96
TCATATAGGTAAACAGGCGAAAGTCCGTAAGTTA | 0.187 | 0.299 | -0.00353 | 1.36 | 0.859 | 0.323 | -0.0757 | 0.216
GCTAGCAGGCCATTTGGGTCACTCTATGACGGGC | 1.56 | 0.776 | 0.994 | -0.157 | 0.463 | 1.4 | 0.526 | 0.578

Sequence | PBM binding z-score [1] | PBM binding z-score [2] | PBM binding z-score [3] | PBM binding z-score [4] | PBM binding z-score [5] | PBM binding z-score [6] | PBM binding z-score [7] | PBM binding z-score [8]
TCTTGTAGATCAATAGAGGCTAAGAAAGTGCGCT | -0.029 | 0.139 | -0.0605 | 0.703 | 0.213 | 0.676 | -0.939 | -0.123
CCTACTGGGCCATCAGGTCACTGATATCAACGTT | 2.82 | 2.28 | 2.5 | -0.0787 | 1.54 | 3.34 | 3.44 | 0.813
TCGAGTAGGTTACCAATGCGGCATTCAGCTTTCT | -0.23 | 0.0889 | 0.12 | 0.365 | 0.498 | -0.131 | -0.859 | -0.937
AATACAGGGTCATCGTAGGCCAGATTACGCACAG | 3.54 | 5.85 | 4.96 | 3.82 | 6.58 | 4.42 | 1.56 | 3.35
TCAGACAGGTGAAGGTAAGTCAGGTACGCAGTCG | 1.09 | 0.505 | 0.581 | 1.17 | 0.716 | 0.959 | 0.538 | 0.0228
GGAACGAGGACAAAGTTGATAGCATCTGTCGACG | 0.33 | 0.769 | 1.2 | 1.23 | 0.361 | 2.36 | 0.861 | 0.141
ATCGAAAGGTTGAAGGTGAGTATACCCACCCGAA | 0.919 | 1.45 | 1.24 | -0.0221 | 2.38 | 0.997 | -0.184 | 0.162
AGTCAAAGTTCAGGACGCGGTAACGTAAAGCACG | 3.04 | 4.4 | 4.94 | 2.98 | 2.78 | 2.74 | 1.23 | 1.79
CTCGAAAGGTCGGTTTAGGTGAGTATACGGATAA | 1.77 | 2.33 | 2.31 | 1.26 | 1.8 | 4.51 | 0.786 | 1.04
TCTTGTAGATCAATAGAGGTTTAGAAAGTGCGCT | -0.294 | -0.0286 | -0.308 | 0.603 | 0.0167 | 0.294 | -0.767 | 0.0472
CCTACTGGGCCTAGGTCATTGATCAGTCAAAGCA | 2.06 | 2.02 | 1.46 | -0.592 | 1.34 | 2.07 | 0.765 | 0.74
AGTCAAGGTTCAGGACGAGGTAACGTAAAGCACG | 1.55 | 3.45 | 2.41 | 2.61 | 2.19 | 3.55 | 1.75 | 2.25
CCTTACGGGTCACTCCAGGTTAGAGCATCGGAGT | 3.08 | 4.43 | 4.37 | 1.55 | 4.07 | 4.81 | 0.277 | 1.18
CGCACTAGGTCAGAACAGGACAGTGAAGGATGAT | 2.18 | 2.44 | 3.31 | 0.675 | 1.34 | 3.71 | 0.508 | -0.275
ATCTCTAGGTAACACTCAGTTCAGTGAAGAACGC | 1.27 | 0.926 | 0.875 | 1.05 | 0.63 | 1.64 | 1.38 | 2.25
ACTCAAAGTTCATCTAGGTAACGTAAGATATGCT | 4.25 | 5.51 | 6.3 | 4.87 | 4.62 | 3.37 | 0.619 | 5.89
CAGCCTAGGTCAGAGCCAGTATAGGAGGAACGTT | 2.13 | 2.87 | 3.5 | 0.588 | 1.5 | 1.76 | 0.271 | -0.348
CGAACTAGGTCAGAACAGGACGGTGAAGGATGAT | 1.69 | 2.3 | 3.17 | 0.53 | 1.14 | 2.43 | -0.175 | -0.257
CCTTACGCGTCACGAGGTTATAGCACGACGAGCG | 0.644 | 0.881 | 0.604 | 0.705 | 1.38 | 1.51 | 0.967 | 0.734

Sequence | PBM binding z-score [1] | PBM binding z-score [2] | PBM binding z-score [3] | PBM binding z-score [4] | PBM binding z-score [5] | PBM binding z-score [6] | PBM binding z-score [7] | PBM binding z-score [8]
CGTCAAAGTTGAACTAAGGTAACGTAAAGCACGC | 1.98 | 2.06 | 1.86 | 0.678 | 1.68 | 4.72 | 1.74 | 0.519
CCGACTGGGGCAGAAAGGTGACCATACCATCCGG | 1.8 | 0.634 | 0.776 | -0.975 | 0.533 | 0.282 | -0.472 | -0.595
CGTCCAAGGTGAATGCTAGGTCAGTGAAAGCATT | 2.81 | 3.71 | 1.91 | -0.198 | 1.02 | 3.27 | 1.59 | -0.00133
CGTCCAAGATCAGAGAGGTCAGTGAATGCCGAGT | 3.9 | 2.95 | 3 | 0.949 | 2.5 | 2.64 | 0.926 | 2.37
TTACCACGGTGAAGGTCGTTGATCCCTCTGTAGA | 1.29 | 0.459 | 0.382 | -0.000966 | 1.37 | 0.834 | 0.375 | 0.451
CGTCAAAGTTCAACTAAGGTATCGTAAAGCACGC | 4.26 | 5.92 | 6.75 | 4.68 | 5.21 | 4.92 | 0.41 | 4.04
CCGGCTGGGGCAAGGTTACCATAACGCACAGCCA | 1.41 | 1.14 | 1.27 | -1.12 | 1.14 | 1.03 | -0.0935 | -0.883
CCTACTGGGCCACGAAAGGTCAGTGATTCAGTGA | 3.87 | 3.69 | 4.04 | -0.37 | 3.1 | 3.1 | 0.0818 | 0.0755
CGTCCAGGGTCAAGGTCAGTGAAAGAGACTCGAA | 4.96 | 6.51 | 6.69 | 2.77 | 6.61 | 4.19 | 2.79 | 2.98
CCTACTGGGCCAAAGGTCATTGCTTCCAATGCTC | 4.58 | 5.56 | 4.3 | 1.36 | 5.91 | 3.37 | 0.719 | 2.42
CAAACTAGGTCAAGGTCAGAGTCGGTTTGTGCCA | 4.8 | 5.32 | 6.42 | 2.33 | 4.6 | 4.29 | 3.28 | 2.79
AGTCAAAGTACAGGACGAGGTAACGTAAAGCACG | 0.274 | 0.526 | 0.919 | -0.155 | 0.598 | 1.39 | 0.878 | -0.0315
CCTACTGGACCATCAGGTCATTGATATCAACGTT | 2.7 | 1.67 | 1.56 | 1.08 | 1.37 | 3.38 | 3.78 | 2.38
AGATGTAGGTTAGCTGGGGTCATTCAGACTAGGC | 3.53 | 3.96 | 2.72 | 1.78 | 5.24 | 5.05 | 3.03 | 4.8
AGAGACAGGTGATGAAGGTAACTCAGGCTATCAT | 0.746 | 0.284 | 0.541 | -0.709 | 0.56 | 1.25 | 0.485 | 0.0584
CCGCGTAGGTTATGGGGCATTCAGGCAACGGTGA | 1.05 | 0.489 | 0.397 | -0.64 | 0.576 | 0.529 | 0.176 | -0.154
AGTCAAAGTTCATCTAGGTGACGTAAGATATGCT | 3.92 | 5.42 | 5.9 | 4.62 | 4.44 | 3.16 | 0.193 | 4.86
TCTTGTAGATCAATAGGAGGTTAAGAAAGATCGA | 0.457 | 0.595 | 0.446 | 1.01 | 0.992 | 0.723 | -0.311 | -0.266
